# Most compounds without a hit are left out; they make up all but 2.9% or so of the library.
# D3 antag: qHTS of D3 Dopamine Receptor Antagonist: qHTS. D(3) dopamine receptor (Homo sapiens), P35462. D3R cells, DiscoveRx beta-arrestin luminescence, antagonist mode; stronger effect = lower value. max response, negative = inhibition, %. 360,000 compounds, 2.5% hits. AID 652054, 2013; in the data active = max response below about -50%; inconclusive = no clear call, values can overlap the other calls
#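 Cells expressing the human receptor were seeded at 1500 cells/well, incubated overnight at 37 degrees C in 5% CO2, then exposed to library compounds with dopamine controls for 90 minutes at 37 degrees C before luminescent detection.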
# TRPML1 ag: qHTS for Agonists of the Human Mucolipin Transient Receptor Potential 1 (TRPML1). TRPML1-expressing cells, Ca2+ dye fluorescence, FDSS. activation, % (test concentration not listed). 410,000 compounds, 0.12% hits. AID 624414, 2012; in the data active = activation above about 50%; inconclusive = mostly about 30% to 49%
# Target sequence (Q9GZU1 whole entry, looked up): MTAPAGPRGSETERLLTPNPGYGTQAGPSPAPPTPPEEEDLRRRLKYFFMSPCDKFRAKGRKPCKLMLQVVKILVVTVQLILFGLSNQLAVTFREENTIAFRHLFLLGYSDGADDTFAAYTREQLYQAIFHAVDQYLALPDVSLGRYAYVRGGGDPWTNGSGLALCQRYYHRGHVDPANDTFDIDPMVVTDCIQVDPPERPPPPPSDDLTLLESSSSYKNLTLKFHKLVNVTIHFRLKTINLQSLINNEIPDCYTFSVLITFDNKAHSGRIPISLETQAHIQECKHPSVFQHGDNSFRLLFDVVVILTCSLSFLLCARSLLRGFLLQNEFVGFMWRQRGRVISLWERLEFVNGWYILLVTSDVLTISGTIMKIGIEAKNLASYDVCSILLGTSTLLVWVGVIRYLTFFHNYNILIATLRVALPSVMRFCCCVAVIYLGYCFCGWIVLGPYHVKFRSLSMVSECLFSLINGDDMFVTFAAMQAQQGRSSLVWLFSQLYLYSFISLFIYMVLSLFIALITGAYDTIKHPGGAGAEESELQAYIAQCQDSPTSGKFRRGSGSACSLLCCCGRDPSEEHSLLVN
#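 In this qHTS format, compounds were pin-transferred onto Ca8-dye-loaded TRPML1-DL cells induced with Tet overnight, and intracellular Ca2+ fluorescence was recorded kinetically for 110 s after a 10 s baseline. A subsequent 4uM final 54-4 (EC80) addition followed by a second 110 s read served as the antagonist phase.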
# TRPML1 blocker: qHTS for Inhibitors of the Human Mucolipin Transient Receptor Potential 1 (TRPML1). AID 624415, 2012. Mucolipin-1 (Homo sapiens), Q9GZU1. activity change, negative = inhibition, % (no concentration beside the values). TRPML1-inducible cells, Ca2+ dye fluorescence, FDSS; stronger effect = lower value; inhibition of EC80 agonist-evoked calcium signal. 390,000 compounds, 0.02% hits; in the data active = activity change below about -50%; inconclusive = between about -30% and that limit;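 also: stimulus is agonist 54-4 at its EC80 concentration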
#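 Calcium fluorescence in TRPML1-DL cells induced overnight with Tet: a 110 s read after compound pin addition, then a 110 s antagonist read after challenge with 54-4 at 4 uM final (EC80).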
# DRD3 agonist: qHTS of D3 Dopamine Receptor Agonist: qHTS | D3R DiscoveRx beta-arrestin cells, luminescence, 90 min | max activation, % | D(3) dopamine receptor (Homo sapiens), P35462 | 410,000 compounds, 0.58% hits; in the data active = max activation above about 30%
#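 Agonist-mode cell screen: cells plated at 1500/well and incubated overnight at 37 °C, then exposed to library compounds for 90 min at 37 °C. Detection reagent was added for 30–60 min at room temperature, and luminescence was read.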
# Hits are given with their value; - = inactive; ? = inconclusive; . = not tested or not shown; ! = not active in a repeat.
SMILES,D3 antag,TRPML1 ag,TRPML1 blocker,DRD3 agonist
CC(O)(c1cccnc1)c1nc(-c2cccc(F)c2)cs1 (configuration not stated),-,-,.,-
O=C(COc1ccc(Br)cc1)N1CCCCCC1,-58.7,-,-,-
CCOC(=O)C1=C(C)OC(N)=C(C#N)C1c1ccc(O)c(OC)c1 (configuration not stated),-62,-,-,-
CCCN(CCC)CCCOC(=O)c1ccc(Cl)cc1Cl,-69,-,-,-
CCOc1ccc(N/C(C)=C/C(=O)c2ccc3c(c2)OCCO3)cc1,-,-,-,33
CCN(CC)CCN(C)Cc1ccc(Br)cc1,-55.1,-,-,-
O=C(c1ccco1)N1CCN(CCCCOc2cccc3ccccc23)CC1,?,-,-,38
c1ccc(-c2ncc(CN3CCN(c4ccccn4)CC3)[nH]2)cc1,-105,-,-,-
Nc1ccc2c(c1)C=C/C2=C\c1ccccc1,.,-,.,.
O=c1[nH]cnc2c([N+](=O)[O-])cccc12,-80,-,-,-
COCCCNC(=O)N1c2ccccc2Sc2ccccc21,-,-,-,-
COc1ccccc1N1CCN(C(=O)Cn2cnc3onc(-c4ccc(F)cc4)c3c2=O)CC1,.,-,-,-
CN(C)CCOCCOc1ccccc1-c1ccccc1,-69,-,-,-
Cc1ccc(N(CC2=NCCN2)c2cccc(O)c2)cc1,-63!,-,-,-
COc1ccc(Cl)cc1NC(=O)Cn1ccn(Cc2ccc(C)cc2)c(=O)c1=O,.,-,-,-
Cc1ccc(CCNC(=O)CCN2N=C(c3ccc(C)cc3)CCC2=O)cc1,.,-,-,-
COc1ccc2cc(C#N)c(N3CCN(Cc4nnnn4CCC(C)C)CC3)nc2c1,-,-,-,-
COc1ccccc1-c1cc(C(F)(F)F)nc(S(=O)(=O)CCCC(=O)Nc2cc(C)on2)n1,-82,-,-,-
CCS(=O)(=O)c1ncc(Cl)c(C(=O)Nc2ccc(S(=O)(=O)N(C)c3ccccc3)cc2)n1,?,-,-,-
COc1ccc(-c2ccc3c(c2)S(=O)(=O)c2cccc(C(=O)NC[C@@H]4CCCO4)c2C3=O)cc1OC,-,-,-,36.7
CS(=O)(=O)c1nc(-c2ccccc2)cc(-c2ccccc2)c1C#N,-66,-,-,-
Cc1ccccc1NC(=O)Cn1c(=O)n(Cc2ccco2)c(=O)c2cccnc21,.,-,-,-
CCn1c(C(=O)NCc2ccccc2C)cc2oc3ccccc3c21,.,-,-,49
O=C1C(=C(I)I)c2ccccc2-c2ccccc21,-100,-,-,-
CCN1C(=O)[C@H]2[C@H]3CN=C(SCc4ccc(Cl)cc4)N3[C@@](Cc3ccccc3)(C(=O)OC)[C@H]2C1=O,-63,-,-,-
SMILES,D3 antag,TRPML1 ag,TRPML1 blocker,DRD3 agonist
CCCCCCCCN1[C@@H](CC(=O)O)c2ccc(/C=C/C(=O)O)cc2S1(=O)=O,.,-,.,.
Cn1c(-c2c(N)n(CCCc3ccccc3)c3nc4ccccc4nc23)nc2ccccc21,-,-,-,-
CC1CC(C)CN(CCCSc2ccccc2)C1 (configuration not stated),-50.6,-,-,-
CC1CCN(CCC(=O)Nc2ccc(Br)cc2)CC1,-76,-,-,-
Cc1cc(Cl)nc2nc(Cl)ccc12,.,-,.,.
Cc1cc(C(=O)Nc2ccccn2)no1,-,-,-,33
Cc1ccc(CNC(=O)c2sc3nc(C)cc(C)c3c2-n2cccc2)cc1,.,-,-,-
Nc1[nH]n2c(=O)cc(-c3ccccc3)nc2c1N=Nc1ccc(S(N)(=O)=O)cc1,?,-,-,-
O=C(Cn1cc(SCc2ccccc2F)c2ccccc21)N1CCCCCC1,.,-,-,-
CCOc1ccc(S(=O)(=O)Nc2cc(Cl)ccc2O)cc1,-,-,-,-
O=C(NCCN1CCC(n2c(=O)[nH]c3ccccc32)CC1)c1cccnc1,-,-,.,-
O=C(CN1CCOCC1)Nc1cccc(Br)c1,-,-,-,-
CCN(CC)CCN(C(=O)c1ccc2c(c1)OCCO2)c1nc2c(Cl)cccc2s1,-63,-,-,-
Cc1ccc(NC(=O)CN2C(=O)c3cccnc3Sc3ccccc32)cc1C,.,-,-,-
CCOC(=O)c1cnc2ccc(OC)cc2c1Nc1ccc2c(c1)OCCO2,-70,-,-,-
O=C(Nc1ccc(OC(F)(F)F)cc1)NC1COc2ccccc2C1 (configuration not stated),.,-,-,-
O=C(c1ccco1)N(Cc1ccc(Cl)cc1)C1CCS(=O)(=O)C1 (configuration not stated),-,-,-,38.1
COC(=O)C(F)(Sc1c(C)n(C)n(-c2ccccc2)c1=O)C(F)(F)F (configuration not stated),-60,-,-,-
O=C(CN1CCCCC1)Nc1ccc(S(=O)(=O)NC2CCCCC2)cc1,-50.6,-,-,-
COC(=O)C1=C(C)NC(COC(N)=O)=C(C(=O)OC(C)C)C1c1cccc(Cl)c1Cl (configuration not stated),.,.,.,-
NC(=O)c1ncn([C@@H]2O[C@H](CNCc3ccc(-c4cc(C(F)(F)F)ccc4Cl)o3)[C@@H](O)[C@H]2O)n1,-51.9,-,-,-
O=S(=O)(c1ccc2ccccc2c1)N1CCN(c2nc(-c3ccccc3)nc3ccccc23)CC1,.,-,.,.
CC1CCC(N2CC(=O)N(C3CCCCC3)C(c3ccc(Cl)cc3)C2=O)CC1 (configuration not stated),.,-,-,-
Cc1ccc(C)c(NC(=S)NCC(c2ccccc2)N(C)C)c1 (configuration not stated),-60,-,-,-
O=C(C[N+]1(CCc2ccccc2)CCOCC1)c1ccccc1,.,-,.,.
SMILES,D3 antag,TRPML1 ag,TRPML1 blocker,DRD3 agonist
CCOC(=O)CSc1nc2ccccc2c(=O)n1NC(=O)c1ccccc1,-,-,-,35
COc1ccc2noc3c2c1C(=O)c1ccccc1-3,-,79,-,-
O=C(NCc1ccccc1)c1ccc(-c2ccccc2C(F)(F)F)o1,-55.8,-,-,-
c1c(C2CCCCC2)n[nH]c1CN1CCCCC1,-73,-,-,-
Cc1c(C(=O)NC(=S)Nc2cccnc2)cccc1[N+](=O)[O-],-65,-,-,-
COc1cc(/C=C2/C=Cc3ccccc32)ccc1N(C)C,.,-,.,.
COC(=O)C1=C(C)OC(N)=C(C#N)C1c1ccccc1 (configuration not stated),-,-,-,-
O=C(c1ccc(F)cc1)C(CCCCCC(CN1CCOCC1)C(=O)c1ccc(F)cc1)CN1CCOCC1 (configuration not stated),-58,-,-,-
COc1ccc(C2C(C(=O)NCCN(C)C)c3cc(OC)c(OC)cc3C(=O)N2C)cc1OC (configuration not stated),-,-,-,-
CCCCn1nnnc1C(c1ccccc1OC(F)(F)F)N1CCN(C/C=C/c2ccccc2)CC1 (configuration not stated),-59.0,?,.,-
CCCCC(O)CN1CCC(c2ccccc2)CC1 (configuration not stated),-57,-,-,-
COc1ccccc1N1CCN(CCS(=O)(=O)c2cc(Cl)ccc2Cl)CC1,-93,-,-,-
O=C(NCc1ccccc1CN1CCCC1)c1ccc(S(=O)(=O)Nc2ccccc2)cc1,-58.6,-,-,-
